mHTT CaM bind – inhibitors of human mutant huntingtin-calmodulin interaction; AlphaScreen His-mHTT/GST-CaM binding, luminescence; inhibition, % at 15 µM; 190,000 tested, 3.6% active;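 note: 0% = both proteins with DMSO and 100% = one protein alone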
Pf apPOL inh – Pf-apPOL DNA polymerase inhibition; Recombinant Pf-apPOL, molecular beacon fluorescence, 1.5 h; inhibition, % at 10 µM; 210,000 tested, 0.25% active
* = called active by the depositor. The sample as a whole holds a higher share of hits than the screen did. Cut-off read from the data, not from the text of the source: active = inhibition above about 50%; inactive = the rest.

What do the screens show for `CCOc1ccccc1C(=O)N1CCC2(CC1)Nc1ccccc1-n1cccc12`?
mHTT CaM bind: 16; Pf apPOL inh: -4

Results for CC1NC2(C(=O)N(C/C=C/c3ccccc3)c3ccccc32)C2C(=O)N(Cc3ccccc3)C(=O)C12 (configuration not stated) ?
mHTT CaM bind: 52*; Pf apPOL inh: -12

Results for O=C(CSc1nnc2ccc(-c3cccc([N+](=O)[O-])c3)nn12)NCc1ccco1 ?
mHTT CaM bind: 11; Pf apPOL inh: 4

How did COc1cccc(NC(=O)C2CCN(c3cc(N4CCCCC4)ncn3)CC2)c1 do in these assays?
mHTT CaM bind: 24; Pf apPOL inh: 0

Results for O=S(=O)(NCc1ccco1)c1cccs1 ?
mHTT CaM bind: 0; Pf apPOL inh: -1

How did c1ccc(CC2CN=C(N3CCOCC3)S2)cc1 (configuration not stated) do in these assays?
mHTT CaM bind: 0; Pf apPOL inh: -5

How did O=C(CC1CCN(C(=O)c2ccccc2)CC1)NCc1ccc(F)cc1 do in these assays?
mHTT CaM bind: -4; Pf apPOL inh: -2

Results for COc1ccc(Br)cc1CN(CCc1ccc2c(c1)OCO2)Cc1cccnc1 ?
mHTT CaM bind: 57*; Pf apPOL inh: -10

What do the screens show for `CCCS(=O)(=O)NCCc1csc(-c2ccc(OC)c(OC)c2)n1`?
mHTT CaM bind: 3; Pf apPOL inh: -16

What do the screens show for `Cc1ccc(NC(=O)CCCN2C(=O)c3cccnc3C2=O)cc1F`?
mHTT CaM bind: 7; Pf apPOL inh: -36

How did CC1(C)CC(NCCC#N)CC(C)(C)N1 do in these assays?
mHTT CaM bind: -7; Pf apPOL inh: -6

What do the screens show for `Cc1ccc(C(=O)N2CCCn3nc(-c4cccs4)cc3C2)s1`?
mHTT CaM bind: 4; Pf apPOL inh: -3

Results for COc1cccc2cc(C(=O)Nc3ccccc3F)c(=O)oc12 ?
mHTT CaM bind: -1; Pf apPOL inh: -4

How did CC(=O)Nc1ccccc1NC(=O)Cc1ccc(Cl)cc1 do in these assays?
mHTT CaM bind: -1; Pf apPOL inh: 95*

How did O=C(NC(Nc1ccc(Cl)cc1)C(Cl)(Cl)Cl)c1ccco1 (configuration not stated) do in these assays?
mHTT CaM bind: 3; Pf apPOL inh: 4

How did O=C(O)c1cc(N2C(=O)C3C4C=CC(C5CC45)C3C2=O)ccc1Cl (configuration not stated) do in these assays?
mHTT CaM bind: 4; Pf apPOL inh: 63*

What do the screens show for `Cc1cccc(NC(c2ccc(O)cc2)c2ccc3ccc(C)nc3c2O)n1` (configuration not stated)?
mHTT CaM bind: 97*; Pf apPOL inh: -6

What do the screens show for `Cc1ccsc1CCNS(=O)(=O)c1ccc2[nH]c3c(c2c1)CCCC3`?
mHTT CaM bind: 62*; Pf apPOL inh: -1

How did COCCC1CCN(C(=O)c2nc3ncccn3n2)CC1 do in these assays?
mHTT CaM bind: -4; Pf apPOL inh: -3

Results for O=C(O)c1cc2c3c(c1)C1C=CCC1C(c1ccccc1)N3CC1CC=CC21 (configuration not stated) ?
mHTT CaM bind: 94*; Pf apPOL inh: 3

What do the screens show for `CCc1ccc(C2CC(C(=O)O)CN(Cc3ccccc3)C2)cc1` (configuration not stated)?
mHTT CaM bind: 44; Pf apPOL inh: 0

What do the screens show for `Oc1ccc(Cl)cc1C1=NC2(CCNCC2)NC(c2ccccc2O)C1` (configuration not stated)?
mHTT CaM bind: 100*; Pf apPOL inh: -4

What do the screens show for `CC1=NN(c2ccc(Cl)c(Cl)c2)C(=O)/C1=C/c1ccc(-c2ccc3c(c2)C(=O)OC3)o1`?
mHTT CaM bind: 38; Pf apPOL inh: -9

Results for CC1(C)CC(=O)C2=C(C1)N=C1c3ccccc3C(=O)C1C2c1ccccc1Cl (configuration not stated) ?
mHTT CaM bind: 13; Pf apPOL inh: 11

How did Cc1cccc(-c2nc(-c3cccnc3)no2)c1 do in these assays?
mHTT CaM bind: -14; Pf apPOL inh: -8

What do the screens show for `N#C/C(=C(/O)c1ccc(I)cc1)c1nc2ccccc2s1`?
mHTT CaM bind: 7; Pf apPOL inh: 4

What do the screens show for `Cc1cc2c(cc1C)C(c1cc3c(cc1[N+](=O)[O-])OCO3)CC(=O)N2` (configuration not stated)?
mHTT CaM bind: 26; Pf apPOL inh: -4

What do the screens show for `COc1ccc2nc(NC(=O)c3ccncc3)sc2c1`?
mHTT CaM bind: 4; Pf apPOL inh: -2

How did COc1ccc(OC)c(NC(=O)Cn2nc3c(cc2=O)CC(C)CC3)c1 (configuration not stated) do in these assays?
mHTT CaM bind: 12; Pf apPOL inh: 0

Results for CC(C)n1cc2cc(C(=O)NCc3ccc(Cl)cc3)sc2c1 ?
mHTT CaM bind: 73*; Pf apPOL inh: -1

How did CCOC(=O)N1CCN(C(=O)COc2ccc(C)c(C)c2)CC1 do in these assays?
mHTT CaM bind: 1; Pf apPOL inh: -3

How did CCOc1ccccc1NC(=O)N1CCC(N2CCN(Cc3ccc(C)cc3)C2=O)CC1 do in these assays?
mHTT CaM bind: 12; Pf apPOL inh: 5

How did O=C(Nc1ccc(N2CCCC2)c(Cl)c1)c1cccs1 do in these assays?
mHTT CaM bind: 35; Pf apPOL inh: -10

How did C=CCn1c(C(=O)NCc2ccncc2)cc2sc(Br)cc21 do in these assays?
mHTT CaM bind: 51*; Pf apPOL inh: -8

What do the screens show for `O=[N+]([O-])c1cc2c(cc1CNc1ccc3cn[nH]c3c1)OCO2`?
mHTT CaM bind: 45; Pf apPOL inh: -1

Results for CC(C)CSC1=NSC2=NC(=O)/C(=C\c3cccs3)C(=N)N12 ?
mHTT CaM bind: 3; Pf apPOL inh: -13

Results for CC(C)=C1SC(=O)N(CC(=O)Nc2ccc(S(N)(=O)=O)cc2)C1=O ?
mHTT CaM bind: -8; Pf apPOL inh: -2

What do the screens show for `COC(=O)Oc1ccc2c(=O)c(-c3ccccc3OC)coc2c1`?
mHTT CaM bind: 50*; Pf apPOL inh: 2

What do the screens show for `COc1ccc(N2CCN(c3cc(N4CCN(C)CC4)ccc3[N+](=O)[O-])CC2)cc1`?
mHTT CaM bind: 54*; Pf apPOL inh: -5

Results for O=[N+]([O-])c1c(Nc2ccccc2O)ncnc1Nc1ccccc1O ?
mHTT CaM bind: 69*; Pf apPOL inh: -2

How did CC(C)(C)c1ccc(C(=O)Nc2c3c(nn2-c2ccc([N+](=O)[O-])cc2)CS(=O)(=O)C3)cc1 do in these assays?
mHTT CaM bind: 32; Pf apPOL inh: -1

What do the screens show for `O=C(Nc1ccc2ncnc(N3CCCCC3)c2c1)c1ccccc1F`?
mHTT CaM bind: 55*; Pf apPOL inh: 2

How did CCc1c(C)c(C#N)c2nc3ccccc3n2c1NCCCN1CCOCC1 do in these assays?
mHTT CaM bind: -2; Pf apPOL inh: 83*

How did NCCN1CCC(O)CC1 do in these assays?
mHTT CaM bind: -5

How did O=C(NCc1cccc(Cl)c1)c1cc2n(n1)CCCN(Cc1ccc(Cl)cc1)C2=O do in these assays?
mHTT CaM bind: 64*; Pf apPOL inh: 12

How did CCOc1cccc(CN2CCc3nc(N4CCN(c5ccc(F)cc5)CC4)ncc3C2)c1 do in these assays?
mHTT CaM bind: 4; Pf apPOL inh: -2

Results for COc1ccc(-n2nc(C(=O)NCC(=O)NCCN(C)C)c3ccccc3c2=O)c(OC)c1 ?
mHTT CaM bind: -1; Pf apPOL inh: -3
